Where “and” joins values, the source holds several entries; their conditions need not be identical. Equal entries are not always repeated. Where a structure was tested more than once in an assay, its records may differ in their call. Calls of active or inactive are those of the source. Rule for the calls: active = hit-call score of the fitted dose curve at least 0.9, where 1 is the maximum; inactive = score below 0.9.
Columns and labels:
[1] = ATG_CRE_CIS: Attagene CIS-FACTORIAL HepG2 Assay for human cAMP Responsive Element (CRE) binding protein 3 (AID 2282926); conditions: HepG2 CRE cis-reporter, Attagene multiplexed mRNA; actives raise or lower the signal
Outline: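 Endogenous CRE-binding activity in HepG2 is reported through a cis-regulated transfected reporter. Following a day of exposure, mRNA levels are determined by reverse transcription PCR and fluorescent fragment analysis; fits run in both directions versus DMSO.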

[2] = target: CCAAT/enhancer-binding protein beta (Homo sapiens) (UniProt P17676); assay: ATG_C_EBP_CIS: Attagene CIS-FACTORIAL HepG2 Assay for human CCAAT/Enhancer Binding Protein (C/EBP) beta (AID 2282927); conditions: HepG2 Attagene cis-factorial transcription factor reporter; actives raise or lower the signal
Outline: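 Transiently transfected HepG2 (MRTU library, endogenous TF-driven promoters); 24 h dosing; total RNA → oligo(dT) RT → PCR → 6-FAM primer extension → HpaI digest → CE; fit bidirectionally vs DMSO.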

[3] = ATG_CMV_CIS: Attagene CIS-FACTORIAL HepG2 Assay for human CMV (Internal Marker) (AID 2282928); conditions: HepG2 CMV promoter reporter, transcription factor profiling; actives raise or lower the signal;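 note: endpoint acts as a background internal control marker rather than a target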
Outline: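 After transient transfection of HepG2 with reporter transcription units driven by cis-regulatory promoters, cells receive test chemical for 24 h. Labeled reporter amplicons, digested with HpaI, are sized and quantified by capillary electrophoresis against DMSO.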

[4] = ATG_DR4_LXR_CIS: Attagene CIS-FACTORIAL HepG2 Assay for human Liver X Receptor (LXR), DR4 submotif (AID 2282929); conditions: HepG2 Attagene DR4 cis-reporter, mRNA transcription; actives raise or lower the signal
Outline: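 Readout: reporter transcript fluorescence after RT-PCR and capillary electrophoresis, fitted bidirectionally against DMSO controls. Human HepG2 liver cells carried transiently transfected multiplexed reporter constructs; endogenous transcription factor activity measured 24 h post-dosing.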

[5] = target: Aryl hydrocarbon receptor (Homo sapiens) (UniProt P35869); assay: ATG_Ahr_CIS: Attagene CIS-FACTORIAL HepG2 Assay for human Aryl Hydrocarbon Receptor (Ahr) (AID 2282930); conditions: HepG2 AhR cis-factorial reporter transcription; actives raise or lower the signal
Outline: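 Read-out: reporter mRNA quantified by RT-PCR with fluorescent primer extension and capillary electrophoresis. Human HepG2 liver cells carried transfected cis-promoter reporter units and were exposed to chemical for 24 h; gain or loss fitted relative to DMSO.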

[6] = ATG_AP_1_CIS: Attagene CIS-FACTORIAL HepG2 Assay for human Activator Protein 1 (AP-1) (AID 2282931); conditions: HepG2 Attagene cis-factorial AP-1 reporter mRNA; actives raise or lower the signal
Outline: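 Reporter transcripts were measured 24 h after dosing by RT-PCR and capillary electrophoresis of fluorescent fragments. Cells: HepG2 carrying transfected cis-regulated reporter constructs reading endogenous factor activity. Gain or loss fitted against DMSO.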

[7] = ATG_AP_2_CIS: Attagene CIS-FACTORIAL HepG2 Assay for human Activator Protein 2 (AP-2) (AID 2282932); conditions: HepG2 AP-2 cis-reporter, Attagene transcription factor profiling; actives raise or lower the signal
Outline: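 HepG2 cells transiently transfected with cis-element reporter units and exposed for 24 h. Reporter mRNA measured by RT-PCR, FAM labelling, HpaI digestion and capillary electrophoresis. Changes in either direction fitted relative to DMSO.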

[8] = ATG_BRE_CIS: Attagene CIS-FACTORIAL HepG2 Assay for human Bone Morphogenetic Protein (BMP) Response Element (BRE) (AID 2282933); conditions: HepG2 BMP response element reporter, Attagene transcription factor profiling; actives raise or lower the signal
Outline: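 Fluorescence-labelled reporter cDNA fragments, separated by capillary electrophoresis, gave the signal for this component of a 52-readout multiplex. HepG2 cells were transfected, exposed to chemicals for 24 h, and compared with DMSO using bidirectional fitting.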

[9] = target: Retinoic acid receptor alpha (Homo sapiens) (UniProt P10276); assay: ATG_DR5_RAR_CIS: Attagene CIS-FACTORIAL HepG2 Assay for human Retinoic Acid Receptor Alpha (RARE), DR5 submotif (AID 2282934); conditions: HepG2 Attagene cis-factorial RARE DR5 reporter, mRNA; actives raise or lower the signal;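 for AC50: reporter responds to endogenous RAR alpha beta and gamma in HepG2 not RARA alone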
Outline: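 Read-out: DR5-driven reporter transcript measured by RT-PCR, 6-FAM primer extension, HpaI digest and capillary electrophoresis. Human HepG2 liver cells carry transiently transfected cis-element reporter constructs; dosing lasts 24 h. Gain or loss of signal fitted against DMSO baseline.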

[10] = target: Transcription factor E2F1 (Homo sapiens) (UniProt Q01094); assay: ATG_E2F_CIS: Attagene CIS-FACTORIAL HepG2 Assay for human E2F Transcription Factor 1 (AID 2282935); conditions: HepG2 Attagene cis-reporter, E2F reporter RNA transcripts; actives raise or lower the signal
Outline: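 Endogenous E2F1 activity read through cis-promoter reporter units transfected into HepG2. After 24 h compound treatment, reporter mRNA measured by RT-PCR, HpaI digestion and capillary electrophoresis. Bidirectional fit versus DMSO.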

[11] = ATG_E_Box_CIS: Attagene CIS-FACTORIAL HepG2 Assay for human Enhancer Box (E-box) (AID 2282936); conditions: HepG2 E-box cis-reporter transcription, actives raise or lower the signal
Outline: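 HepG2 cells transiently transfected with multiplexed cis-element reporter units, dosed 24 h; reporter mRNA quantified by RT-PCR, 6-FAM labelling, HpaI digestion and capillary electrophoresis. E-box (USF1) signal fitted bidirectionally vs DMSO.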

[12] = ATG_M_61_CIS: Attagene CIS-FACTORIAL HepG2 Assay for M61 Transcription Factor (Internal Marker) (AID 2282937); conditions: HepG2 Attagene CIS-FACTORIAL M61 internal marker reporter; actives raise or lower the signal
Outline: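 Readout: fluorescent reporter mRNA fragments resolved by capillary electrophoresis after RT-PCR. Transiently transfected human HepG2 cells carried MRTU constructs reporting endogenous TF activity; 24 h chemical exposure; gain or loss of signal fitted relative to DMSO.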

[13] = ATG_EGR_CIS: Attagene CIS-FACTORIAL HepG2 Assay for human Early Growth Response 1 (EGR1) (AID 2282938); conditions: HepG2 Attagene CIS-FACTORIAL EGR reporter mRNA; actives raise or lower the signal
Outline: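 Read-out: fluorescent reporter-mRNA fragments resolved by capillary electrophoresis after RT-PCR, 24 h post-dose in transiently transfected HepG2. Endogenous transcription-factor activity reported via cis-element-regulated reporter units; gain or loss fitted relative to DMSO.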

[14] = ATG_M_19_CIS: Attagene CIS-FACTORIAL HepG2 Assay for M19 Transcription Factor (Internal Marker) (AID 2282939); conditions: HepG2 Attagene CIS-FACTORIAL M19 internal marker reporter; actives raise or lower the signal
Outline: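 HepG2, MRTU transient transfection, 24 h dosing. Total RNA → RT-PCR → 6-FAM primer extension → HpaI digest → CE fluorescence. Bidirectional curve fit, DMSO negative control.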

[15] = ATG_ERE_CIS: Attagene CIS-FACTORIAL HepG2 Assay for Estrogen Response Element (ERE) (AID 2282940); conditions: HepG2 ERE cis-reporter, Attagene RNA transcript; actives raise or lower the signal
Outline: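 After a 24 h chemical treatment, RNA from reporter-transfected HepG2 cells is reverse-transcribed, PCR-amplified and fluorescently labelled. Fragments separated by capillary electrophoresis give reporter signal; DMSO serves as negative control.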

[16] = ATG_Ets_CIS: Attagene CIS-FACTORIAL HepG2 Assay for human Erythroblast Transformation Specific (ETS) (AID 2282941); conditions: HepG2 ETS cis-reporter transcription, actives raise or lower the signal
Outline: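 Human HepG2 hepatoma cells were transiently transfected with promoter-driven reporter constructs and treated for 24 hours. Reporter transcripts were quantified by RT-PCR with fluorescent primer extension; bidirectional curve fitting used DMSO as reference.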

[17] = target: Hepatocyte nuclear factor 3-beta (Homo sapiens) (UniProt Q9Y261); assay: ATG_FoxA2_CIS: Attagene CIS-FACTORIAL HepG2 Assay for human Forkhead box A2 (FOXA2) (AID 2282942); conditions: HepG2 cis-reporter transcription factor activity, 24 h; actives raise or lower the signal
Outline: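 Readout: fluorescent reporter transcripts resolved by capillary electrophoresis after RT-PCR. Transiently transfected HepG2, 24 h compound exposure, endogenous TF activity at cis promoter elements. Gain or loss of signal fitted relative to DMSO.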

[18] = ATG_FoxO_CIS: Attagene CIS-FACTORIAL HepG2 Assay for human Forkhead box O (FoxO) (AID 2282943); conditions: HepG2 Attagene cis-reporter, FoxO element, mRNA; actives raise or lower the signal
Outline: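 Read-out: fluorescence of 6-FAM-labelled reporter cDNA fragments resolved by capillary electrophoresis. Transiently transfected HepG2 cells were dosed for 24 h; activity fitted in both directions relative to DMSO controls.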

[19] = ATG_GATA_CIS: Attagene CIS-FACTORIAL HepG2 Assay for human GATA Binding Protein (AID 2282944); conditions: HepG2 GATA cis-element reporter, Attagene multiplex mRNA; actives raise or lower the signal
Outline: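 Cells: HepG2, transiently transfected with cis-regulated reporter transcription units. Exposure: 24 h. Detection: RT-PCR plus capillary electrophoresis of FAM-labeled fragments. Analysis: bidirectional, DMSO as baseline.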

[20] = APR_HepG2_NuclearSize_72hr: Apredica 72-hour HepG2 Assay for Nuclear Size (AID 2282925); conditions: high-content imaging, actives raise or lower the signal
Outline: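 HepG2 cells dosed 72 h at 0.39–200 uM (10 concentrations, duplicate) in 0.5% v/v DMSO final. Fixed, Hoechst 33342-stained nuclei imaged; nuclear diameter measured by automated image analysis. Bidirectional fit versus DMSO.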

Measured: AC50

Sequence of CCAAT/enhancer-binding protein beta (Homo sapiens) (P17676 whole entry, looked up): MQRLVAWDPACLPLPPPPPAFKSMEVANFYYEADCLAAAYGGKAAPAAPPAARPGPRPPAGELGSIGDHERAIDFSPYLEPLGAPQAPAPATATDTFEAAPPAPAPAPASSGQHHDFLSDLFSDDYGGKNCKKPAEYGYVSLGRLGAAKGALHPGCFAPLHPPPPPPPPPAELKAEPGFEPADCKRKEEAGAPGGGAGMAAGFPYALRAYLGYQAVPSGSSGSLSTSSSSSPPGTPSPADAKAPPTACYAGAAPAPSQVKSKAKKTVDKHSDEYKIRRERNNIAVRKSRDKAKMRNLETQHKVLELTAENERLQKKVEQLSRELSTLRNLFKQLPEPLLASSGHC
Sequence of Aryl hydrocarbon receptor (Homo sapiens) (P35869 whole entry, looked up): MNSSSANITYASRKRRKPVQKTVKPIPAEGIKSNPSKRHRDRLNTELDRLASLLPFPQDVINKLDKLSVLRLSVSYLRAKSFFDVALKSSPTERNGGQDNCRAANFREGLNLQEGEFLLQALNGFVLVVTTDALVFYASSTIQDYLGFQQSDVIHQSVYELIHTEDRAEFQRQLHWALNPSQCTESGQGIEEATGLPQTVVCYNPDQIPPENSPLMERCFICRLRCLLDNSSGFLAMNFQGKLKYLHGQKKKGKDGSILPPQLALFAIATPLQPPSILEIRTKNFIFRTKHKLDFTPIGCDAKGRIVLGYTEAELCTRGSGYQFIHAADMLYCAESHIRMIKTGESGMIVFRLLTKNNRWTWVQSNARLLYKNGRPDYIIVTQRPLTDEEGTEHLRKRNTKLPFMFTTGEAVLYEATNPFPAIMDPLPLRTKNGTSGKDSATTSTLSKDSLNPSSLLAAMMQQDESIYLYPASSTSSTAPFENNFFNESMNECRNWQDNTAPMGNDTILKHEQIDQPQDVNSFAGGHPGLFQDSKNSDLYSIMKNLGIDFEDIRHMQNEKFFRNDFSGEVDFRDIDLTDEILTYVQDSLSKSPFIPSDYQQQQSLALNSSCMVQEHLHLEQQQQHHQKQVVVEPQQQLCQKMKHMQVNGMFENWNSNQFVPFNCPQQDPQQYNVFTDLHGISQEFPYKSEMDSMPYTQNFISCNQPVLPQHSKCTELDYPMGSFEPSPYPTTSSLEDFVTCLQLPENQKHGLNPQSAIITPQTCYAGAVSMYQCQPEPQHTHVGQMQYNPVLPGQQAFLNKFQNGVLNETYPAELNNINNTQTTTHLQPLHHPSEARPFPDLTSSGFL
Sequence of Hepatocyte nuclear factor 3-beta (Homo sapiens) (Q9Y261 whole entry, looked up): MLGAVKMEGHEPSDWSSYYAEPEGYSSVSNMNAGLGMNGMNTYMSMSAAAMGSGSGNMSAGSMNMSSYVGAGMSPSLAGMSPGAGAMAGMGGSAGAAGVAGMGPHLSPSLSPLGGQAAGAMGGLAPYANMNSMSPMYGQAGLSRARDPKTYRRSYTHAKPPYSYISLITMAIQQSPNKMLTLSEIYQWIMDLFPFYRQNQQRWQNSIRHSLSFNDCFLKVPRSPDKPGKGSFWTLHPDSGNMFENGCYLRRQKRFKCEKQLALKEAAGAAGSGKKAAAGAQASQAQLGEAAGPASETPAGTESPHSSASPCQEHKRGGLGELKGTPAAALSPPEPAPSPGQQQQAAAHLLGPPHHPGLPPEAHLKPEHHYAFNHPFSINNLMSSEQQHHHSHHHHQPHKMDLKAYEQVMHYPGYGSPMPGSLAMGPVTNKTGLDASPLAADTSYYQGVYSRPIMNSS
Sequence of Retinoic acid receptor alpha (Homo sapiens) (P10276 whole entry, looked up): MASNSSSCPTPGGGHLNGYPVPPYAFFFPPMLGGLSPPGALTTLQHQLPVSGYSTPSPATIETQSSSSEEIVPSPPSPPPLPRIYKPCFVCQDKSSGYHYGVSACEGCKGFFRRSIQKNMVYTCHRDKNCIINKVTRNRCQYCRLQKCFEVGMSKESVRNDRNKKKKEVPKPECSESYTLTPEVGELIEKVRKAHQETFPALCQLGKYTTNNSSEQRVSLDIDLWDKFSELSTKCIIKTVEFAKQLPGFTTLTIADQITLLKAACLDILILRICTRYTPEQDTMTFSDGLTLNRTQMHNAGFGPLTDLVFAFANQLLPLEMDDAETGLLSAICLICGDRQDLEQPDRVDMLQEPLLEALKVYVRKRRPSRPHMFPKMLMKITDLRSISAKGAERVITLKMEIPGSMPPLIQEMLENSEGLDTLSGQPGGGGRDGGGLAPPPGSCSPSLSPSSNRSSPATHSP
Sequence of Transcription factor E2F1 (Homo sapiens) (Q01094 whole entry, looked up): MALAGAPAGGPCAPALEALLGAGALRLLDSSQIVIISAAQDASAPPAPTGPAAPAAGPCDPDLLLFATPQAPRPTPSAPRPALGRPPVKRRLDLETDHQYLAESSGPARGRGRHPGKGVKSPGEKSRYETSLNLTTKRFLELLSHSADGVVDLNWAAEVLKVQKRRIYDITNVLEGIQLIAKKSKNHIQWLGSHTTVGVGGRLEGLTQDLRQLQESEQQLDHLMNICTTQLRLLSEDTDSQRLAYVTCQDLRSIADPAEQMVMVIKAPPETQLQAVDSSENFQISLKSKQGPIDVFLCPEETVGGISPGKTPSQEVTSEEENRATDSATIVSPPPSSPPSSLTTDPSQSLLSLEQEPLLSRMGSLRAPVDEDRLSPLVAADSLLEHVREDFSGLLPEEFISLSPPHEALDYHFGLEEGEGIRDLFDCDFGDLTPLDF

CCCC1COC(Cn2cncn2)(c2ccc(Cl)cc2Cl)O1 (centres undefined)
active: [3] 50 µM | [5] 25 µM | [6] 50 µM | [8] 29.7 µM | [9] 6.97 µM | [10] 85.1 µM | [15] 1.71 µM | [16] 58 µM
inactive: [1] | [2] | [3] | [4] | [5] | [6] | [7] | [8] | [9] | [10] | [11] | [12] | [13] | [14] | [15] | [16] | [17] | [18] | [19]

COC(=O)C(C)Oc1ccc(Oc2ccc(Cl)cc2Cl)cc1 (centres undefined)
not listed: [15]
inactive: all other assays above

C=CCC1=C(C)C(OC(=O)C2C(C=C(C)C)C2(C)C)CC1=O (centres undefined)
active: [1] 48.8 µM [middle of 5 runs] | [2] 70.3 µM and 111 µM and 13.8 µM | [3] 35 µM [middle of 5 runs] | [4] 51.1 µM [middle of 4 runs] | [5] 43.6 µM and 105 µM | [6] 33.5 µM [middle of 6 runs] | [7] 167 µM | [10] 132 µM | [11] 46.9 µM | [13] 33.4 µM [middle of 5 runs] | [14] 161 µM | [15] 35 µM and 26.7 µM and 12.7 µM | [16] 163 µM | [17] 83.3 µM and 125 µM and 50 µM | [18] 152 µM
inactive: [1] | [2] | [3] | [4] | [5] | [7] | [10] | [11] | [12] | [13] | [14] | [15] | [16] | [17] | [18] | [19]

CCCCNC(=O)OCC#CI
active: [1] 29.7 µM | [2] 25.3 µM | [3] 67.7 µM | [4] 180 µM | [6] 181 µM | [7] 60.7 µM | [8] 25.2 µM | [9] 26.7 µM | [11] 145 µM | [13] 33.4 µM | [16] 48.7 µM | [17] 173 µM | [18] 26.4 µM | [19] 49.2 µM
inactive: [1] | [2] | [3] | [4] | [5] | [6] | [7] | [8] | [9] | [10] | [11] | [12] | [13] | [14] | [15] | [16] | [17] | [18] | [19]

Oc1ccccc1-c1ccccc1
inactive: [1] | [2] | [3] | [5] | [6] | [7] | [10] | [11] | [12] | [13] | [14] | [15] | [16] | [17] | [18] | [19]
active: [1] 148 µM | [3] 56.6 µM | [4] 80.3 µM and 64 µM | [5] 40.5 µM | [6] 88.3 µM | [8] 71.7 µM and 150 µM | [13] 62.4 µM | [15] 13.1 µM
